From PubChem BioAssay (Tox21)
Results filed as inconclusive are left out. Activity calls are given as the source filed them. The call rests on the fitted dose curve; in most records, active means well fitted curve in the direction sought with a large enough effect in the repeat runs; inconclusive means weak or mixed curves; inactive means no such curve, though single readings can be large; an effect the other way counts as inactive or inconclusive.

How the values were obtained:
[1] = A CellTox Green Cytotoxicity Assay to monitor cytotoxicity in HEK293 cells - 24 hour (AID 1224875); further: nearly all actives have a fitted effect of over 45% in size; further: potency means the concentration at half of the fitted maximal effect
Procedure, shortened: (§1)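 Seeding of HEK293 cells together with cytotoxicity dye preceded a 5 h incubation at 37 C/5% CO2. Test compounds in DMSO were then added and fluorescence monitored across 40 h.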

[2] = A CellTox Green Cytotoxicity Assay to monitor cytotoxicity in HepG2 cells - 16 hour (AID 1224876); further: nearly all actives have a fitted effect of over 45% in size; further: potency means the concentration at half of the fitted maximal effect
Procedure, shortened: (§2)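 Nonlytic assay: viable cells exclude the dye, so fluorescence scales with cell death. HepG2 at 600 cells/well, compounds added after 5 h, signal read across 40 h.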

[3] = qHTS RealTime-Glo MT Cell Viability Assay in HepG2 cells - 32 hour (AID 1224877); further: nearly all actives have a fitted effect of over 55% in size; further: potency means the concentration at half of the fitted maximal effect
Procedure, shortened: (§3)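 qHTS, HepG2, 600 cells/well, RealTime-Glo (NanoLuc + prosubstrate) added with cells; 5 h preincubation; DMSO compound addition; 37 C; luminescence at 0/8/16/24/32/40 h.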

[4] = qHTS RealTime-Glo MT Cell Viability Assay in HEK293 cells - 0 hour (AID 1224880); further: top concentration of the series differs between compounds; nearly all actives have a fitted effect of over 45% in size
Procedure, shortened: (§4)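 Tox21 screen in HEK293 using RealTime-Glo MT chemistry, with cells and reagent co-dispensed. Luminescence proportional to viable cell number was captured at intervals during 40 h compound exposure at 37 C.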

[5] = A CellTox Green Cytotoxicity Assay to monitor cytotoxicity in HepG2 cells - 0 hour (AID 1224882); further: nearly all actives have a fitted effect of over 35% in size
Procedure, shortened: as §2

[6] = A CellTox Green Cytotoxicity Assay to monitor cytotoxicity in HEK293 cells - 8 hour (AID 1224884); further: nearly all actives have a fitted effect of over 35% in size; further: potency means the concentration at half of the fitted maximal effect
Procedure, shortened: as §1

[7] = qHTS RealTime-Glo MT Cell Viability Assay in HEK293 cells - 24 hour (AID 1224886); further: nearly all actives have a fitted effect of over 50% in size; further: potency means the concentration at half of the fitted maximal effect
Procedure, shortened: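 Assay medium contained NanoLuc luciferase plus cell-permeant prosubstrate, added with HEK293 cells at 600 cells/well. After 5 h at 37 C/5% CO2 compounds were added; plates stayed at 37 C for 40 h with serial luminescence reads.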

[8] = qHTS RealTime-Glo MT Cell Viability Assay in HEK293 cells - 8 hour (AID 1224887); further: nearly all actives have a fitted effect of over 50% in size; further: potency means the concentration at half of the fitted maximal effect
Procedure, shortened: as §4

[9] = A CellTox Green Cytotoxicity Assay to monitor cytotoxicity in HEK293 cells - 16 hour (AID 1224888); further: nearly all actives have a fitted effect of over 35% in size; further: potency means the concentration at half of the fitted maximal effect
Procedure, shortened: as §1

[10] = qHTS RealTime-Glo MT Cell Viability Assay in HepG2 cells - 0 hour (AID 1224889); further: nearly all actives have a fitted effect of over 50% in size; further: potency means the concentration at half of the fitted maximal effect
Procedure, shortened: as §3

[11] = A CellTox Green Cytotoxicity Assay to monitor cytotoxicity in HepG2 cells - 8 hour (AID 1224890); further: nearly all actives have a fitted effect of over 45% in size; further: potency means the concentration at half of the fitted maximal effect
Procedure, shortened: as §2

[12] = qHTS assay to identify small molecule antagonists of the estrogen receptor alpha (ER-alpha) signaling pathway using the BG1 cell line in the presence of 0.1 nM 17-beta-estradiol - cell viability counter screen (AID 1259241); further: nearly all actives have a fitted effect of over 40% in size; further: potency means the concentration at half of the fitted maximal effect
Procedure, shortened: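 Estradiol-stimulated (0.1 nM) VM7Luc4E2 cells exposed to compounds 22 hr; viability measured by fluorescence of cleaved CellTiter-Fluor substrate after 30 min.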

[13] = qHTS assay to identify small molecule antagonists of the androgen receptor (AR) signaling pathway using the MDA cell line in the presence of 0.5 nM R1881 - cell viability counter screen (AID 1259242); further: nearly all actives have a fitted effect of over 45% in size; further: potency means the concentration at half of the fitted maximal effect
Procedure, shortened: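 R1881 at 0.5 nM final stimulated MDA-kb2 cells during 16 hr compound treatment at 37C. Cytotoxicity read: CellTiter-Fluor fluorescence after 30 min.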

[14] = biological target: Estrogen receptor (Homo sapiens) (UniProt P03372); assay: qHTS assay to identify small molecule antagonists of the estrogen receptor alpha (ER-alpha) signaling pathway using the BG1 cell line in the presence of 0.1 nM 17-beta-estradiol (AID 1259244); further: nearly all actives have a fitted effect of over 50% in size; further: potency means the concentration at half of the fitted maximal effect
Procedure, shortened: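 VM7Luc4E2; 4xERE-luciferase; 0.1 nM E2 final; 22 h co-incubation, 37C; ONE-Glo luminescence after 30 min at room temperature.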

[15] = A CellTox Green Cytotoxicity Assay to monitor cytotoxicity in HepG2 cells - 40 hour (AID 1224879); further: nearly all actives have a fitted effect of over 40% in size; further: potency means the concentration at half of the fitted maximal effect
Procedure, shortened: as §2

[16] = A CellTox Green Cytotoxicity Assay to monitor cytotoxicity in HEK293 cells - 32 hour (AID 1224881); further: nearly all actives have a fitted effect of over 40% in size; further: potency means the concentration at half of the fitted maximal effect
Procedure, shortened: as §1

[17] = A CellTox Green Cytotoxicity Assay to monitor cytotoxicity in HepG2 cells - 32 hour (AID 1224883); further: nearly all actives have a fitted effect of over 50% in size; further: potency means the concentration at half of the fitted maximal effect
Procedure, shortened: as §2

[18] = qHTS RealTime-Glo MT Cell Viability Assay in HepG2 cells - 16 hour (AID 1224885); further: nearly all actives have a fitted effect of over 50% in size; further: potency means the concentration at half of the fitted maximal effect
Procedure, shortened: as §3

[19] = biological target: Androgen receptor (Homo sapiens) (UniProt P10275); assay: qHTS assay to identify small molecule antagonists of the androgen receptor (AR) signaling pathway using the MDA cell line in the presence of 0.5 nM R1881 (AID 1259243); further: nearly all actives have a fitted effect of over 50% in size; further: potency means the concentration at half of the fitted maximal effect
Procedure, shortened: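 We exposed MDA-kb2 cells to compounds under 0.5 nM R1881 stimulation for 16 hr at 37C and quantified MMTV-driven luciferase by luminescence.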

[20] = A CellTox Green Cytotoxicity Assay to monitor cytotoxicity in HepG2 cells - 24 hour (AID 1224878); further: nearly all actives have a fitted effect of over 45% in size; further: potency means the concentration at half of the fitted maximal effect
Procedure, shortened: as §2

Measured: Potency

Sequence of Androgen receptor (Homo sapiens) (P10275 whole entry, looked up): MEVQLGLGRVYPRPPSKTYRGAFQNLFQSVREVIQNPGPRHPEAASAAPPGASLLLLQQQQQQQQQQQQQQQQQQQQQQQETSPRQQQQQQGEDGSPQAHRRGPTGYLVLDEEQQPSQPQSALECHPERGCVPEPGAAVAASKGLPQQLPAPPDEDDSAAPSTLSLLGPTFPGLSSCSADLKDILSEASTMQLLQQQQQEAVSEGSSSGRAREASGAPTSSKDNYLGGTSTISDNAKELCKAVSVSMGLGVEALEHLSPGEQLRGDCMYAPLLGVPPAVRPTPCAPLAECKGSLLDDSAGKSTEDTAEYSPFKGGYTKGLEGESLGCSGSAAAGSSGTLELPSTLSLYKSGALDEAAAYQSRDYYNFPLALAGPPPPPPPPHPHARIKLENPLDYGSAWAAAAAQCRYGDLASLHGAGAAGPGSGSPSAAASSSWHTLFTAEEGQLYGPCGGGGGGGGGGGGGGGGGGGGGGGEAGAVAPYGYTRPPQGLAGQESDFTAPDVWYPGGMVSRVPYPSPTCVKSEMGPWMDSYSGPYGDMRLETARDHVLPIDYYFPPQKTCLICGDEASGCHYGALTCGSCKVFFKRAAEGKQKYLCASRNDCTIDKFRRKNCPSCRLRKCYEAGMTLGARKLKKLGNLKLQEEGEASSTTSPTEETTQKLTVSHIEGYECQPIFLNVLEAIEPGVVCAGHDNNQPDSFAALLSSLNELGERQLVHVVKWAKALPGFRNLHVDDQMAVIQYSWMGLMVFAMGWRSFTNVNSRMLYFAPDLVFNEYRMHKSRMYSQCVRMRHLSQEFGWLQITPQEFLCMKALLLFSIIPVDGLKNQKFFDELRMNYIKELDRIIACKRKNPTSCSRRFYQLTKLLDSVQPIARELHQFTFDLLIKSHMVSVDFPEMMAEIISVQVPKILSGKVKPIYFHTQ
Sequence of Estrogen receptor (Homo sapiens) (P03372 whole entry, looked up): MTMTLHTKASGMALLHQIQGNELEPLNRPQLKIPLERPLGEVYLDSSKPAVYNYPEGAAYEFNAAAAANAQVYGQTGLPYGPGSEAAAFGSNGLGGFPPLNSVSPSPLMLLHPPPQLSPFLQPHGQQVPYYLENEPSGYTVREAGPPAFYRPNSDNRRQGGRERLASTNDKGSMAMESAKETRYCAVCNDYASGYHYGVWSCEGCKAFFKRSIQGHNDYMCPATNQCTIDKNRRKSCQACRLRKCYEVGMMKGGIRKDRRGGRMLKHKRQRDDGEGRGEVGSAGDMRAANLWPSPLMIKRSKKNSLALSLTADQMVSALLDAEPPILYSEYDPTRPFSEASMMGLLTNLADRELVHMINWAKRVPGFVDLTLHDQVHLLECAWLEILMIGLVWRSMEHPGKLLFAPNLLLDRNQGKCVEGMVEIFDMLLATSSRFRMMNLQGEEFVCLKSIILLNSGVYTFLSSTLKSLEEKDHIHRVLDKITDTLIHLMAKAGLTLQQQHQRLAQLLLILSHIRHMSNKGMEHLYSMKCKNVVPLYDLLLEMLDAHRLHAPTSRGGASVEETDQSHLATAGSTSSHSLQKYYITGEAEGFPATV

Cc1cc(Br)ccc1NC(=O)CCl
active: [3] 43.6 µM | [7] 30.9 µM | [8] 24.5 µM | [12] 61.1 µM | [13] 48.6 µM
inactive: [1] | [2] | [4] | [5] | [6] | [9] | [10] | [11] | [14]

CC(=O)Nc1ccc(N=Nc2cc(C)ccc2O)cc1
inactive: [1] | [2] | [3] | [15] | [4] | [16] | [5] | [17] | [6] | [18] | [7] | [8] | [9] | [10] | [11] | [19] | [14]

C=C1C(CCl)(CCl)C2(Cl)C(Cl)C(Cl)C1(Cl)C2(Cl)Cl (centres undefined)
inactive: [2] | [4] | [5] | [10] | [11] | [12] | [13]
active: [1] 54.3 µM | [16] 48.4 µM | [8] 43.1 µM | [19] 48 µM

COc1c(Br)cc(Br)c(C)c1Br
inactive: [1] | [3] | [4] | [16] | [6] | [18] | [7] | [8] | [9] | [10] | [11] | [12]

c1ccc(-c2ccc(C(c3ccccc3)n3ccnc3)cc2)cc1 (centres undefined)
active: [7] 30.1 µM
inactive: [1] | [3] | [15] | [4] | [16] | [5] | [17] | [6] | [18] | [9] | [10] | [11] | [12] | [13] | [14]

CCCCCCCCCCCCN1CCCC1=O
inactive: [4] | [5] | [10] | [12] | [14]

NCc1ccco1
inactive: [2] | [3] | [20] | [15] | [4] | [16] | [5] | [17] | [18] | [7] | [8] | [10] | [11] | [12]

CC(C)(C)c1ccc(OC2CCCCC2O)cc1 (centres undefined)
active: [1] 54.9 µM | [16] 49 µM | [7] 54.9 µM | [19] 61.1 µM
inactive: [3] | [4] | [5] | [18] | [10] | [11] | [12]

Cc1cc(F)ccc1-c1cc(N2CC[C@@H](O)[C@H]2CO)ncc1N(C)C(=O)C(C)(C)c1cc(C(F)(F)F)cc(C(F)(F)F)c1
inactive: [5] | [6] | [12]
active: [2] 43 µM | [3] 38.3 µM | [15] 43 µM | [17] 43 µM | [18] 38.3 µM | [7] 17.1 µM | [8] 34.1 µM | [10] 1.71 µM | [19] 38 µM

CC(C)=CCC[C@H](C)CC=O
inactive: [2] | [3] | [20] | [15] | [4] | [5] | [17] | [6] | [18] | [7] | [8] | [10] | [11] | [12] | [13]

O=C1OC2(c3ccccc31)c1ccc(O)c(Br)c1Oc1c2ccc(O)c1Br
active: [1] 6.92 µM | [9] 21.9 µM | [11] 12.3 µM
inactive: [3] | [12] | [19]

Cc1ccc(C2OC[C@@H]3OC(c4ccc(C)cc4)O[C@H]([C@H](O)CO)[C@@H]3O2)cc1 (some centres undefined)
inactive: [2] | [3] | [20] | [15] | [17] | [6] | [18] | [10] | [11] | [12] | [13] | [19] | [14]

CCCCCCCCCCCCCCCCCCNC(=O)OC1CCN(C(=O)OC[C@H](COC(=O)N(Cc2cccc[n+]2CC)C(=O)c2ccccc2OC)OC)CC1
inactive: [4] | [5] | [10]
active: [6] 26.8 µM | [7] 10.7 µM | [8] 21.3 µM | [19] 23.7 µM | [14] 29.8 µM

O=C1Cc2ccccc2C1
inactive: [4]

CCC(C)(C)c1ccc(CC(C)CN2C[C@@H](C)O[C@@H](C)C2)cc1 (some centres undefined)
active: [1] 23.9 µM | [15] 23.9 µM | [16] 23.9 µM | [17] 21.3 µM | [9] 23.9 µM
inactive: [3] | [4] | [18] | [7] | [8] | [10] | [13] | [14]

CC1=C(/C=C/C(C)=C/C=C/C(C)=C\C(=O)O)C(C)(C)CCC1
inactive: [2] | [3] | [4] | [5] | [6] | [18] | [8] | [9] | [10] | [11] | [12] | [13]
active: [15] 55.1 µM

COc1cc([C@@H]2c3cc4c(cc3[C@@H](O[C@@H]3O[C@@H]5CO[C@@H](C)O[C@H]5[C@H](O)[C@H]3O)[C@H]3COC(=O)[C@H]23)OCO4)cc(OC)c1O
active: [15] 48.4 µM | [17] 48.4 µM | [7] 1.08 µM
inactive: [1] | [4] | [16] | [5] | [6] | [18] | [8] | [9] | [10] | [11] | [12] | [13]

CC(=O)N(C)C
inactive: [4]

O=[N+]([O-])c1ccc(O)c2ncccc12
inactive: [1] | [3] | [20] | [4] | [16] | [6] | [18] | [8] | [9] | [10]
active: [15] 4.25 µM

CN1CCN(CCCN2c3ccccc3Sc3ccc(Cl)cc32)CC1
inactive: [5] | [6] | [8] | [9] | [13] | [14]
active: [2] 23.9 µM | [3] 23.9 µM | [20] 23.9 µM | [15] 23.9 µM | [17] 23.9 µM
